From PubChem BioAssay
Pf growth 48h – P. falciparum growth inhibition at 48 hours (one generation); P. falciparum luciferase growth in erythrocytes, 48 h; Potency, µM (highest dose often 28.7 µM), hits mostly inhibitors; 310,000 compounds, 5.9% hits; AID 504832
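A one-generation exposure of luciferase-tagged malaria parasites in RPMI 1640/Albumax erythrocyte culture, 37 C and 5% CO2. Inhibition is inferred from decreased luminescence after adding detection reagent.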
SARS PLP yeast – SARS-CoV PLP inhibition in yeast; 330,000 compounds, 0.19% hits; AID 485353; Potency, µM (series often up to 32.9 µM), actives largely listed as activators; S. cerevisiae expressing SARS-CoV PLpro, growth rescue; calls by dose curve; note: nearly all actives have a fitted effect of over 55% in size
AmpC inh no detg – blocks E. coli AmpC beta-lactamase in detergent-free assay | AmpC nitrocefin hydrolysis, absorbance 480 nm, 0.0001% Triton | P00811 | Potency, µM (series often up to 57.1 µM), actives largely listed as inhibitors | 330,000 compounds, 0.52% hits; note: nearly all actives have a fitted effect of over 20% in size
Target sequence (P00811 whole entry, looked up): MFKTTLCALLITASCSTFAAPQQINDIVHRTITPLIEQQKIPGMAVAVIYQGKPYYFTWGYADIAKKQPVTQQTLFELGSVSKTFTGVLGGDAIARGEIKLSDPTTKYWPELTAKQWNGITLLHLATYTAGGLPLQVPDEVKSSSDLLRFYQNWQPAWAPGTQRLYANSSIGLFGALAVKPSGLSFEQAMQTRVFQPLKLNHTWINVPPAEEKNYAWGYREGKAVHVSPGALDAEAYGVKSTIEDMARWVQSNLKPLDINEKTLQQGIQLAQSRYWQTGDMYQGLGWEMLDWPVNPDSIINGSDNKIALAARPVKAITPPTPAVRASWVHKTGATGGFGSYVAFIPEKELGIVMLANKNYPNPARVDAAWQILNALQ
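20 mM phosphate pH 7.0 + 0.01% (detergent screen) or 0.0001% Triton X-100; 5.3 nM AmpC reagent; cpd preinc 15 min RT; nitrocefin (800 uM stock) to start; A480 q20 s × 4 min; Activity was normalised to no-enzyme and no-compound control wells.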
Sm TGR block – inhibitors of Schistosoma mansoni thioredoxin glutathione reductase; Q962Y6; purified TGR, DTNB reduction, TNB absorbance 405 nm; Potency, µM (top dose mostly 114 µM), hits mostly inhibitors; 360,000 compounds, 3% hits; note: nearly all actives have a fitted effect of over 60% in size
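TGR 20 nM + NADPH 100 uM (dispensed conc.), cpd preinc 15 min RT; start with NADPH (500 uM addition) then DTNB (15 mM addition). Kinetic TNB absorbance, 405 nm filter. Four-parameter Hill fit across titration.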
AmpC inh detg – blocks E. coli AmpC beta-lactamase in detergent assay | P00811 | AmpC hydrolysis of nitrocefin, absorbance 480 nm, 0.01% Triton | Potency, µM (doses to about 114 µM), hits mostly inhibitors | 370,000 compounds, 0.041% hits | AID 485294; note: nearly all actives have a fitted effect of over 25% in size
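20 mM phosphate pH 7.0 + 0.01% (detergent screen) or 0.0001% Triton X-100; 5.3 nM AmpC reagent; cpd preinc 15 min RT; nitrocefin (800 uM stock) to start; A480 q20 s × 4 min; Activity was normalised to no-enzyme and no-compound control wells.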
Pf growth 96h – P. falciparum growth inhibition at 96 hours. P. falciparum luciferase reporter growth, 96 h. Potency, µM (top dose mostly 28.7 µM), actives largely listed as inhibitors. 320,000 compounds, 6.9% hits
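Erythrocytes infected with luciferase-expressing P. falciparum were dispensed at 2% hematocrit and 0.05% parasitemia (final), then incubated with compounds 96 hours at 37 C in 5% CO2. Luminescence after detection reagent addition reported growth.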
Hits are given with their value; 0 = inactive; ? = inconclusive; - = not tested or not shown. This is a sample that favours compounds with a hit; in the whole collection about 12% have one here. Unless noted, calls come from the whole dose curve; as a rule, active = well fitted curve in the direction sought with a large enough effect; inconclusive = small, poorly fitted or top-dose-only effect, or another doubt; inactive = no such curve, though single readings can be large; an effect the other way counts as inactive or inconclusive.

SMILES	Pf growth 48h	SARS PLP yeast	AmpC inh no detg	Sm TGR block	AmpC inh detg	Pf growth 96h
CCCCNC(=O)c1cc2c(=O)n3cccc(C)c3nc2n(Cc2ccncc2)c1=N	5.2µM	0	?	0	0	0
COc1ccc(C2NC(C(=O)O)Cc3c2[nH]c2ccccc32)cc1OC (configuration not stated)	0	0	0	0	0	-
O=C(C1CC1)N1CCc2[nH]c3ccccc3c2C1	0	0	0	0	0	0
Cc1cccc(NC(=O)CSc2nc(-c3cccc(C)c3)nc3c2Cc2c(CO)cnc(C)c2O3)c1	-	-	-	0	0	-
CCOc1ccc(NC(=O)CSc2nc3ccccc3c(=O)n2CCC(=O)NC2CCCCC2)cc1	-	-	-	0	0	-
CCN(CC)S(=O)(=O)c1cccc(C(=O)NC(C)C(c2cccs2)N2CCCC2)c1 (configuration not stated)	0	0	0	0	0	0
CC(=O)Nc1ccc(SC[C@H](CC(C)C)N2CCN(CC(C)C)CCC2=O)cc1	?	0	0	?	0	?
O=c1c2ccccc2nc(/C=C/c2cccc(Br)c2)n1CCCO	?	0	0	0	?	13µM
NC(=O)[C@H]1CC2(CC(c3cccc(NC(=O)COc4ccc(Cl)cc4)c3)=NO2)CN1C(=O)Cc1ccc([N+](=O)[O-])cc1 (some centres not stated)	8.3µM	0	0	0	0	12µM
C[N+]1(C)[C@@H]2CC(OC(=O)[C@@H](CO)c3ccccc3)C[C@@H]1[C@H]1O[C@H]12 (some centres not stated)	0	-	-	-	-	?
CCOC(=O)N1CCC(NC(=O)CSCc2nc(-c3cccc(OC)c3)oc2C)CC1	0	0	0	0	?	?
Cc1ccc(/C=C/c2nc3ccccc3[nH]2)o1	0	0	0	3.5µM	0	?
CCCN(CCC)C(=O)CSc1nnc2cc(C)c3ccccc3n12	-	-	-	0	0	-
CC(=O)Nc1ccc(N2CCCC2)cc1	?	0	0	35µM	0	-
COC(=O)c1ccc(CS(=O)(=O)c2ccc(C)cc2)o1	0	0	0	11µM	0	?
Cc1cccc(NC(=O)C(Cc2ccccc2)n2cccc2)c1C (configuration not stated)	-	-	-	0	0	-
CC(=O)c1c(C)[nH]c(C(=O)CSc2nnc(C3CCCCC3)n2N)c1C	2.08µM	0	0	0	0	-
Cc1ccc(-n2nc3ccc(NC(=O)/C=C/c4ccco4)cc3n2)cc1	0	0	28µM	0	0	0
CCC1CCCCN1C(=O)CSc1nc(-c2ccc(OC)cc2)cc(C(F)(F)F)n1 (configuration not stated)	-	-	-	0	0	-
O=C(Cc1ccc([N+](=O)[O-])cc1)NCc1cccnc1	0	0	0	0	0	0
CCCCCCN(CCCCCC)C(=O)Cc1c(-c2ccc(F)cc2)[nH]c2ccccc12	5.9µM	-	0	0	?	?
CCn1cnc2c(Nc3cc(F)cc(F)c3)nc(C#N)nc21	0.828µM	0	0	0	0	0.294µM
CN(C)CCCNC(=O)c1ccc(-c2nc(-c3ccc(Cl)cc3)cs2)cc1	2.6µM	0	0	0	0	1.5µM
COc1cccc(CNC(=O)CSC2=Nc3ccccc3N=C(c3ccc(F)cc3)C2)c1	-	-	-	0	0	-
CC(=O)N(CCP(=O)(c1ccccc1)c1ccccc1)Cc1ccco1	0	0	0	0	0	9.3µM
SMILES	Pf growth 48h	SARS PLP yeast	AmpC inh no detg	Sm TGR block	AmpC inh detg	Pf growth 96h
COc1cc(NC(=O)c2cccc(Cl)c2)c(OC)cc1NC(=O)CN1CCOCC1	?	0	0	0	?	-
Cc1cc(C[n+]2ccsc2N)c2ncccc2c1	0	0	0	0	0	?
COc1ccc(CNC(=O)c2ccc(NC(=O)N3CCSc4ccccc43)cc2)cc1	-	-	-	0	0	-
CN(CC(=O)Nc1cccc(F)c1)C(=O)CSc1nc2ccccc2s1	0	-	0	0	0	0
COC(=O)c1c(-c2cccc3ccccc23)csc1NC(=O)Cc1ccc(OC)c(OC)c1	-	0	0	0	0	2.6µM
CCCN(Cc1ccc(N(C)C)cc1)CC1CC1	-	0	0	0	0	2.08µM
CCCCCc1cc(O)c2c(c1)OC(C)(C)C1CC=C(C)CC21 (configuration not stated)	2.4µM	-	-	-	-	3µM
N=c1c2c(-c3ccccc3)c(-c3ccccc3)n(Cc3ccco3)c2ncn1CCCN1CCOCC1	?	0	0	0	?	0
CCOC(=O)N1CCC(NC(=O)CSCc2nc(-c3ccc(OCC)cc3)oc2C)CC1	11.7µM	0	0	0	0	0
Cc1ccc(S(=O)(=O)/N=C2/C=C(C3C(=O)CC(C)(C)CC3=O)C(=O)c3ccccc32)cc1	?	0	0	14.1µM	0	-
CSc1cccc(CN2CCN(Cc3ccc(F)c(F)c3)C(CCO)C2)c1 (configuration not stated)	?	0	0	0	0	?
COc1ccccc1N1CCN(C(=O)COc2ccc(C)cc2Br)CC1	0	0	0	0	0	?
COc1ccc(NC(=O)Cc2nnc(SCC(=O)NC3CCCCC3C)n2C)cc1 (configuration not stated)	?	0	0	0	0	0
CC(C)Oc1ccc(CNC(=O)C2CCN(Cc3cc4ccccc4n3Cc3ccccc3)CC2)cc1	-	-	-	0	0	-
CCOc1cc(/C=C/C(=O)c2ccc(OC)c(CN3CCOCC3)c2)cc(Br)c1O	13µM	0	0	?	0	9.3µM
COc1cccc(NC(=O)CSc2nccn2Cc2ccc3c(c2)OCO3)c1	-	-	-	0	0	-
Cc1ccc(-n2nc(C)c(C(=O)Nc3cccc(C(=O)NC4CC4)c3)n2)c(C)c1	?	0	0	0	0	14.7µM
O=C(O)CSc1nc2ccccc2n1-c1ccccc1	0	0	0	0	0	0
Cc1cc(C)c2c(CC(=O)NCc3ccco3)coc2c1	0	0	0	0	?	1µM
CC1=C(C(=O)Nc2ccc(Cl)cc2)C(c2ccc(C(F)(F)F)cc2)n2nnnc2N1 (configuration not stated)	-	-	-	0	0	-
CCCCN1C(N)=NC[C@@H]1Cc1ccc(O)cc1	10µM	0	0	0	0	4.1µM
Fc1ccc(-c2cc3nc(-c4ccccc4)cc(N4CCOCC4)n3n2)cc1	-	0	0	0	0	0
COc1ccc2cc(CN(C(=O)Nc3ccccc3OC)C3CCCC3)c(=O)[nH]c2c1	2.3µM	0	0	0	0	0
CS(=O)(=O)N1CCc2cc(S(=O)(=O)NCc3ccccc3Cl)ccc21	-	-	-	0	0	-
COc1ccc(S(=O)(=O)N2CCN(CCOc3ccc(Br)cc3)CC2)cc1OC	8.28µM	0	0	0	0	?
CC(OC(=O)Cn1cnc2c1c(=O)n(C)c(=O)n2C)C(=O)NC1(C#N)CCCCC1 (configuration not stated)	0	0	0	0	?	0
COC(=O)c1ccccc1NC(=O)N1CSC[C@H]1C(=O)OC	0	0	0	28µM	0	0
O=C1C(=O)c2c(C(=O)c3ccccc3)coc2-c2ccccc21	-	0	0	?	0	?
